Results: PubChem BioAssay (NCATS)
Inconclusive results are not listed. Values without a mark were called inactive. Active and inactive are the calls of the source. Calls come from the whole dose curve; as a rule, active = well fitted cell-killing curve with a large enough effect; inconclusive = small, poorly fitted or top-dose-only effect, or effect the other way; inactive = no such curve, though single readings can be large or run the other way.
Potency is the fitted concentration of half-maximal effect.

Assay: Quantitative High-Throughput drug screen in 47 multiple myeloma cell lines against the NCATS MIPE library collection: OPM1_PLB cell viability assay (AID 1918989); note: nearly all actives have a fitted effect of over 40% in size;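 for viability (% of control): 100% = DMSO-only wells and 0% = media-only wells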
Conditions: CellTiter-Glo, 48 h; series mostly up to 45.8 µM; viability (% of control): at the top concentration
Method in brief: (§1)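 ATP-based luminescence (CellTiter-Glo, 5 min RT incubation) quantified surviving cells following two days' treatment with MIPE 4.0 agents at 37 °C, 5% CO2.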
In the case of `CC(C)c1onc(-c2c(Cl)cccc2Cl)c1COc1ccc(C=Cc2cccc(C(=O)O)c2)c(Cl)c1`, the “viability (% of control)” value is reported as 128%.
With `CC(C)(OCc1nn(Cc2ccccc2)c2ccccc12)C(=O)O` the “viability (% of control)” value was 132%.
For `Cc1cc(CS(=O)(=O)c2ccccc2)cc(OCc2ccc(CN3CCC[C@H]3CO)cc2)c1`, the Potency was 20.9 µM (active).
In the case of `CCC[C@H](N[C@@H](C)C(=O)N1[C@@H]2CCCC[C@H]2C[C@H]1C(=O)O)C(=O)OCC`, the “viability (% of control)” value is reported as 117%.
For `Cn1cnc(-c2cc3nccc(Oc4ccc(NC(=S)NC(=O)Cc5ccccc5)cc4F)c3s2)c1`, the Potency was 18.7 µM (active).
For `OC[C@H]1O[C@@H](Oc2ccc(O)cc2)[C@H](O)[C@@H](O)[C@H]1O`, the “viability (% of control)” value was 103%.
For `COc1ccc(C=CC(=O)Nc2ccccc2C(=O)O)cc1OC`, the “viability (% of control)” value was 89.1%.
With `COc1cc2ncn(-c3cc(OCc4ccccc4S(C)(=O)=O)c(C#N)s3)c2cc1OC` the “viability (% of control)” value was 121%.

Assay: Quantitative High-Throughput drug screen in 47 multiple myeloma cell lines against the NCATS MIPE library collection: SKMM1_PLB cell viability assay (AID 1919863); note: nearly all actives have a fitted effect of over 35% in size
Conditions: SKMM1 myeloma viability, CellTiter-Glo ATP, 48 h; viability: stronger effect = lower value
Method in brief: as §1
In the case of `N#CC1(c2cccc(C(=O)Nc3cc(Oc4ccc5nc(NC(=O)C6CC6)sc5n4)ccc3F)c2Cl)CC1`, the Potency is reported as 2.96 µM (active).
With `CCCCc1ccc(NS(=O)(=O)c2ccc(C)c(C(=O)N3CCN(c4cccc(C)c4C)CC3)c2)cc1` the Potency was 20.9 µM (active).
In the case of `C[C@]12C=CC(=O)C=C1CC[C@@H]1[C@@H]2[C@@H](O)C[C@@]2(C)[C@@H]1CC[C@]2(O)C(=O)CO`, the Potency is reported as 1.48 µM (active).
`Cc1cnc(-c2cc(N3CCN(C(=O)CCS(C)(=O)=O)CC3)ncc2Cl)c(C)c1` showed a viability of 114%.
Molecule `CN(C)CCOc1cc(-c2cn[nH]c2)ccc1NC(=O)C1COc2ccccc2O1` (stereo not drawn) has a viability of 131%.
In the case of `CCC(=O)NCC[C@@H]1CCc2ccc3c(c21)CCO3`, the viability is reported as 137%.
For `C[C@]12CCC3=C4CCC(=O)C=C4CC[C@@H]3[C@H]1CC[C@@]2(O)CC#N`, the viability was 162%.
With `Cc1ccc(C(=O)N(CCCN)[C@@H](c2nc3cc(Cl)ccc3c(=O)n2Cc2ccccc2)C(C)C)cc1` the Potency was 23.5 µM (active).
`CCCCOCCOc1nc(-c2ccc(C(=O)O)c(F)c2)sc1C` gave a viability of 118%.
For `Cc1c(-c2cccc3c(CCCOc4cccc5ccccc45)c(C(=O)O)n(Cc4cccnc4)c23)c(COc2ccc(N3CCN([S+](=O)([O-])N(C)C)CC3)cc2)nn1C`, the Potency was 23.5 µM (active).
